Test results: PubChem BioAssay AID485347 (National Center for Advancing Translational Sciences (NCATS), 2010)
About 1,200 (0.35%) of roughly 340,000 compounds were called active. Many of the other results were omitted from the sample, so actives are more common in it than they were. A number with no mark means an inactive call.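 Rule for the calls: active = potentiation over 3 SD above the plate norm (cut at about 30% in these data); inactive = the rest.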

The molecules below were run against D(2) dopamine receptor (Homo sapiens) (UniProt P14416) (assay: HTS Assay for Positive Allosteric Modulators of the Human D2 Dopamine Receptor: Primary Screen for Potentiators). Conditions: HEK293 T-REx D2, calcium flux, EC20 dopamine potentiation; at 10 µM; hits give high values.
Chain of D(2) dopamine receptor (Homo sapiens) (P14416 whole entry, looked up): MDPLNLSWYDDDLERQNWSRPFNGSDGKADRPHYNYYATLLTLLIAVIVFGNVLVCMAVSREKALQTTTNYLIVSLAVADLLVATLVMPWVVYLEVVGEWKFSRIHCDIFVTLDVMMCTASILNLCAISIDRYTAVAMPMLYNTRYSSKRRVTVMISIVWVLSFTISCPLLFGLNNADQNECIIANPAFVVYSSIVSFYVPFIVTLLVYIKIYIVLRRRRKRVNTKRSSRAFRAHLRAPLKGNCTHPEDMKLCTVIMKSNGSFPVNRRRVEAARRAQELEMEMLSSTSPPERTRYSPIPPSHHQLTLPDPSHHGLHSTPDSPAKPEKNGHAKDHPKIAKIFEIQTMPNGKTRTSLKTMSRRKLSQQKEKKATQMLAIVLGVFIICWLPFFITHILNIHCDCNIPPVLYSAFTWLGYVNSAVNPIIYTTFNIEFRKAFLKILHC
Excerpt: NIH Chemical Genomics Center [NCGC] NIH Molecular Libraries Probe Centers Network [MLPCN] MLPCN Grant: NS064831-01 Assay Submitter (PI): David Sibley Dopamine receptors (DARs) are involved in the etiology and/or therapy of a number of neuropsychiatric and endocrine disorders. For instance, all receptor-based antiparkinsonian drugs work via stimulating the D2 DAR subtype whereas all FDA-approved antipsychotic agents are antagonists of this receptor. […] There are three different types of allosteric modulators that we are seeking, two of which will stimulate or augment receptor signaling, allosteric agonists and potentiators, while the third, allosteric antagonists, will attenuate receptor signaling. The present primary screening assay measures compound potentiation of an EC20 dopamine response by tracking calcium flux in a […], inducible Hek293 Trex D2 cell line.
Freshly passaged cells are plated in 1536 well black, clear bottom plates at a density of 4000 cells/well in 3 ul of complete media containing 1x tetracycline inducer. After an overnight incubation at 30 C in 5% CO2, cells are loaded with 2 ul of the no wash Calcium Assay Kit (ABD Bioquest) and incubated at room temperature for 30 to 90 minutes. A 10 cycle (1 second/cycle) baseline measurement is taken and then the FDSS online 1536 pintool delivers 23 nl of compound library (as well as dopamine controls) to the plate. The plate is measured for kinetically at 1 cycle/sec for 180 seconds and is considered to be the agonist portion of the assay (eg, compounds which activate a positive calcium response during this portion are flagged as potential agonists). Following the 180 second read, 1 ul of an EC20 of dopamine is delivered by an onboard pipette head. Measurements are taken kinetically for an additional 180 seconds.
Note: 0% is about no effect.

| SMILES | potentiation |
| --- | --- |
| COc1ccccc1N1CCN(C(CNC(=O)Oc2ccccc2)c2cccnc2)CC1 (stereo not given) | -0.508% |
| Cc1ccc(NC(=O)N(Cc2ccc3c(c2)OCO3)C2CCN(Cc3ccccc3)CC2)cc1F | 2.88% |
| O=C(NCC(c1cccnc1)N1CCN(c2ccccc2)CC1)Oc1ccccc1 (stereo not given) | 43.6% (active) |
| COC(=O)C(c1ccccc1)N1CCCCCC1 (stereo not given) | 5.6% |
| Cc1cccc(Cn2cccc(C(=O)Nc3ccc4c(c3)OCCO4)c2=O)c1 | -8.38% |
